What all share (assay): NCI-60 one-dose screen, 48 h (100 = growth as untreated, 0 = no growth, -100 = all killed)
In one assay the test system is HCT-15 colon. Particulars: 10 µM.
The next assay relates to HT29 colon. Particulars: 10 µM.
Another assay concerns SNB-75 CNS. Particulars: 10 µM.
The next assay deals with SNB-19 CNS. Particulars: 10 µM.
The subject of the next assay is U251 CNS. Particulars: 10 µM.
The test system of a further assay is PC-3 prostate. Particulars: 10 µM.
A further assay has as its system SK-MEL-5 melanoma. Particulars: 10 µM.
A further assay has as its system UACC-62 melanoma. Particulars: 10 µM unless noted.
The next assay deals with LOX IMVI melanoma. Particulars: 10 µM.
The test system of the next assay is SK-MEL-2 melanoma. Particulars: 10 µM.
The test system of another assay is EKVX NSCLC. Particulars: 10 µM.
Another assay has as its system SN12C renal. Particulars: 10 µM.
The test system of a further assay is UO-31 renal. Particulars: 10 µM.
The test system of another assay is TK-10 renal. Particulars: 10 µM unless noted.
Another assay concerns ACHN renal. Particulars: 10 µM.
For another assay, the system named is CAKI-1 renal. Particulars: 10 µM.
A further assay deals with A498 renal. Particulars: 10 µM.
A further assay relates to CCRF-CEM leukemia. Particulars: 10 µM.
Another assay has as its system MOLT-4 leukemia. Particulars: 10 µM.
A further assay relates to SK-MEL-28 melanoma. Particulars: 10 µM.

The structures appear in SMILES notation. Compounds without any hit were thinned out: in the full panel of roughly 83,000, 20% have a hit.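 Compound tested at a single concentration for 48 hours in 96-well plates; a percent growth value below 10 was scored as active.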 A number with no mark means an inactive call. Calls of active or inactive are those of the source.

Among the data in PubChem BioAssay (NCI) are growth values, retold here.

`COc1cc2cc(c1Cl)N(C)C(=O)C[C@H](OC(=O)[C@H](C)N(C)C(C)=O)[C@]1(C)O[C@H]1[C@H](C)[C@@H]1C[C@@](O)(NC(=O)O1)[C@H](OC)C=C/C=C(\C)C2`: the growth was -14.5% (active) in the assay on HCT-15 colon; -29.3% (active) in the assay on HT29 colon; -49% (active) in the assay with SNB-75 CNS; 14.4% in the assay on SNB-19 CNS; 11.5% in the assay with U251 CNS; 0.19% (active) in the assay with PC-3 prostate. The growth was -24.4% (active) in the assay on SK-MEL-5 melanoma; 9.3% (active) in the assay on UACC-62 melanoma; 18.4% in the assay on LOX IMVI melanoma; 55.5% with SK-MEL-2 melanoma; 31.3% in the assay on EKVX NSCLC; 27.6% in the assay with SN12C renal. For the same molecule, the growth was 7.35% (active) in the assay with UO-31 renal; 26.5% in the assay with TK-10 renal; 16.6% with ACHN renal; 6.3% (active) in the assay on CAKI-1 renal; 4.38% (active) in the assay on A498 renal; -7.22% (active) in the assay with CCRF-CEM leukemia. The growth in the assay with MOLT-4 leukemia was 14.2%.
`Cc1cccc(C(=O)N(C(C)C)C(C)C)c1`: the growth in the assay with HCT-15 colon is 96.7%; in the assay with HT29 colon, 92.8%; in the assay with SNB-75 CNS it was 95%; with SNB-19 CNS, 99.6%; with U251 CNS, 92.5%; with PC-3 prostate, 92.8%. Also, the growth in the assay with SK-MEL-5 melanoma was 95.3%; in the assay on UACC-62 melanoma, 96.5%; in the assay on LOX IMVI melanoma, 96.1%; with SK-MEL-28 melanoma it was 103%; with EKVX NSCLC it was 95%; with SN12C renal, 96.1%. For the same molecule, the growth in the assay on UO-31 renal is 94.4%; in the assay with TK-10 renal, 87%; in the assay with ACHN renal, 101%; with CAKI-1 renal it was 96.4%; with A498 renal, 71.9%; with CCRF-CEM leukemia, 90.7%. For the same molecule, the growth with MOLT-4 leukemia is 108%.
For the molecule `C=CC(=O)OCCCCCCCC`, the growth in the assay with HCT-15 colon is 95%; in the assay on HT29 colon, 124%; in the assay with SNB-75 CNS, 91.2%; in the assay with SNB-19 CNS, 101%; in the assay with U251 CNS, 98.8%; with PC-3 prostate, 106%. Besides, the growth is 110% with SK-MEL-5 melanoma; 102% in the assay with UACC-62 melanoma; 101% in the assay on LOX IMVI melanoma; 110% with SK-MEL-28 melanoma; 111% with EKVX NSCLC; 103% in the assay on SN12C renal. For the same molecule, the growth was 88.4% in the assay on UO-31 renal; 140% in the assay on TK-10 renal; 101% with ACHN renal; 97.6% with CAKI-1 renal; 89.8% in the assay with A498 renal; 83% in the assay with CCRF-CEM leukemia. In addition, the growth with MOLT-4 leukemia was 89.9%.
Consider `CC(=O)c1ccc2c(ccc3ccccc32)c1`, for which the growth was 68.4% with HCT-15 colon; 95.6% in the assay on HT29 colon; 105% with SNB-75 CNS; 99.4% with SNB-19 CNS; 92.1% in the assay on U251 CNS; 104% in the assay with PC-3 prostate. For the same molecule, the growth is 96.8% in the assay on SK-MEL-5 melanoma; 96.5% with UACC-62 melanoma; 107% in the assay on LOX IMVI melanoma; 108% with SK-MEL-28 melanoma; 102% with SN12C renal; 100% in the assay with UO-31 renal. Moreover, the growth with ACHN renal was 110%; in the assay on CAKI-1 renal, 107%; in the assay on A498 renal it was 92.8%; with CCRF-CEM leukemia it was 86.2%; in the assay with MOLT-4 leukemia, 93%.
In the case of `COc1cc2c(cc1OC)[C@H](C(=O)O)[C@@H](c1ccc(OC(C)C)c(OC)c1)N(C)C2=O`, the growth was 101% with HCT-15 colon; 105% in the assay with HT29 colon; 90.4% in the assay with SNB-75 CNS; 94.8% in the assay on SNB-19 CNS; 97.3% in the assay with U251 CNS; 90% in the assay with PC-3 prostate. Moreover, the growth with SK-MEL-5 melanoma was 102%; in the assay on UACC-62 melanoma, 89.6%; in the assay with LOX IMVI melanoma, 94.7%; in the assay on SK-MEL-28 melanoma it was 116%; with EKVX NSCLC it was 92.7%; in the assay on SN12C renal, 90.4%. The growth in the assay with UO-31 renal is 97.6%; in the assay on TK-10 renal it was 96.2%; in the assay with ACHN renal, 96.2%; in the assay on CAKI-1 renal, 80%; in the assay with A498 renal, 137%; in the assay on CCRF-CEM leukemia, 96.6%. Also, the growth in the assay with MOLT-4 leukemia was 94.3%.
For `O=C(O)/C=C/C(=O)NCc1ccccc1`, the growth in the assay with HCT-15 colon is 97.3%; in the assay on HT29 colon, 105%; in the assay with SNB-75 CNS it was 81.9%; with SNB-19 CNS, 115%; in the assay with U251 CNS, 118%; in the assay with PC-3 prostate, 101%. Also, the growth is 101% in the assay on SK-MEL-5 melanoma; 118% in the assay on UACC-62 melanoma; 97% in the assay with LOX IMVI melanoma; 105% with SK-MEL-28 melanoma; 108% in the assay with SN12C renal; 90.9% in the assay with UO-31 renal. Moreover, the growth in the assay on ACHN renal was 97.9%; with CAKI-1 renal it was 102%; in the assay on A498 renal it was 109%; in the assay with MOLT-4 leukemia, 101%.
With `CO[C@H]1C[C@@H]2CC[C@@H](C)[C@@](O)(O2)C(=O)C(=O)N2CCCC[C@H]2C(=O)O[C@H]([C@H](C)C[C@@H]2CC[C@@H](O)[C@H](OC)C2)CC(=O)[C@H](C)C=C(C)[C@@H](O)[C@@H](OC)C(=O)[C@H](C)C[C@H](C)/C=C/C=C/C=C1C`, the growth in the assay with HCT-15 colon was 42.7%; with HT29 colon it was 45.3%; in the assay with SNB-75 CNS, 13.3%; in the assay with SNB-19 CNS, 46.2%; with U251 CNS, 51.8%; with PC-3 prostate, 44%. Moreover, the growth in the assay with SK-MEL-5 melanoma is 24.8%; with UACC-62 melanoma, 43.8%; with LOX IMVI melanoma it was 51.9%; with SK-MEL-2 melanoma, 75.8%; in the assay with EKVX NSCLC, 36.5%; in the assay with SN12C renal, 74.2%. Also, the growth was 26.3% in the assay with UO-31 renal; 71.7% in the assay on TK-10 renal; 59.3% in the assay with ACHN renal; 52.2% in the assay on CAKI-1 renal; 30.6% in the assay on CCRF-CEM leukemia; 37.4% in the assay with MOLT-4 leukemia.
On to `CC(=O)OC(OC(C)=O)C1CCCO1` (stereo not drawn), for which the growth in the assay on HCT-15 colon was 104%; with HT29 colon, 106%; in the assay on SNB-75 CNS, 90.2%; in the assay on SNB-19 CNS, 109%; with U251 CNS, 105%; in the assay with PC-3 prostate, 95.5%. The growth in the assay on SK-MEL-5 melanoma was 104%; with UACC-62 melanoma, 95.2%; in the assay with LOX IMVI melanoma it was 89.7%; in the assay with SK-MEL-28 melanoma, 97%; in the assay on EKVX NSCLC it was 97.7%; in the assay on SN12C renal, 96.8%. The growth is 103% in the assay on TK-10 renal; 98.7% in the assay on ACHN renal; 112% in the assay on CAKI-1 renal; 106% in the assay on A498 renal; 109% in the assay with CCRF-CEM leukemia; 123% with MOLT-4 leukemia.
For the molecule `COc1ncnc2c1cnn2C`, the growth is 98.9% in the assay with HCT-15 colon; 107% in the assay with HT29 colon; 113% with SNB-75 CNS; 110% with SNB-19 CNS; 106% in the assay on U251 CNS; 101% in the assay with PC-3 prostate. For the same molecule, the growth in the assay on SK-MEL-5 melanoma is 101%; with UACC-62 melanoma it was 98.9%; with LOX IMVI melanoma, 98%; in the assay with SK-MEL-28 melanoma it was 111%; in the assay with EKVX NSCLC, 100%; in the assay on SN12C renal it was 98.2%. Besides, the growth is 108% in the assay on TK-10 renal; 98.1% in the assay on ACHN renal; 105% in the assay with CAKI-1 renal; 99.7% in the assay on A498 renal; 97% in the assay with CCRF-CEM leukemia; 89.9% in the assay with MOLT-4 leukemia.
